Screens from PubChem.
Shown are actives, neighbours in structure and some others; about 6.5% of the full set was active somewhere.
Lassa entry inh = Lassa virus entry inhibition | Lassa virus pseudotype entry inhibition, cell reporter | Potency, µM (titrated, usually from 37.9 µM), usual class: inhibitors | 1.2% of 300,000 active; calls by dose curve; tested in HEK293 cells; further: nearly all actives have a fitted effect of over 50% in size
HCMV antiviral = human cytomegalovirus inhibition; HFF cells, HCMV-luciferase reporter, 72 h; stronger effect = lower value; activity change, negative = inhibition, % at 57.5 µM; 4.5% of 410,000 active; in the data active means activity change below about -60%; inconclusive means no clear call, values can overlap the other calls; inactive means above about -39%
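Steps: HFFs plated, 16 h 37C; compounds added; HCMV-luciferase added to MOI 1 PFU/cell; 72 h 37C; OneGlo reagent, 5 min room temperature; luminescence read, normalized to controls.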
FMDV inh = antivirals against foot and mouth disease virus; 1.2% of 410,000 active; AID 1159524; FMDV antiviral cell-based qHTS; Potency, µM (series often up to 57.9 µM), actives largely listed as inhibitors; calls by dose curve; tested in HEK293T cells; further: read-out not given here; nearly all actives have a fitted effect of over 45% in size
Vaccinia mCherry = inhibitors of vaccinia virus infection (mCherry reporter signal); Vaccinia virus mCherry reporter infection, fluorescence; Potency, µM (titrated, usually from 36.5 µM), actives largely listed as inhibitors; 0.63% of 310,000 active; calls by dose curve; tested in A549 cells; further: nearly all actives have a fitted effect of over 35% in size
MARV entry inh = Marburg virus entry inhibition | Marburg virus pseudotyped entry inhibition, cell reporter | Potency, µM (titrated, usually from 37.8 µM), actives largely listed as inhibitors | 1.8% of 300,000 active | AID 540276; calls by dose curve; tested in HEK293 cells
Vaccinia Venus = vaccinia inhibition (Venus reporter). Vaccinia virus Venus reporter expression, fluorescence. Potency, µM (titrated, usually from 36.5 µM), actives largely listed as inhibitors. 0.46% of 330,000 active. AID 720580; calls by dose curve; tested in A549 cells; further: nearly all actives have a fitted effect of over 30% in size
Hits are given with their value.

For Cc1ccc(Cl)cc1N1CCN(c2ncnc3c2nc2n3CCCC2)CC1 the results were Lassa entry inh inconclusive, HCMV antiviral inactive, FMDV inh 28µM, Vaccinia mCherry inactive and Vaccinia Venus inconclusive.
Screening Cc1sc2ncnc(NCc3ccccc3)c2c1C returned Lassa entry inh inactive, HCMV antiviral inconclusive, FMDV inh 28µM, MARV entry inh inactive and Vaccinia Venus inconclusive.
`O=C(Cn1c(=O)c(=O)n(Cc2ccccc2)c2ccc(Cl)cc21)Nc1cccc(F)c1` gave Lassa entry inh inconclusive, HCMV antiviral inactive, FMDV inh inactive, Vaccinia mCherry inactive, MARV entry inh 0.794µM and Vaccinia Venus inactive.
`O=C(C=Cc1ccccc1)Nc1cccc(C(=O)NCc2ccccc2)c1` gave Lassa entry inh inactive.
For Cc1ccc(CN2CCN(C(=O)C3CCCO3)CC2)cc1 (configuration not stated) the results were Lassa entry inh inactive, HCMV antiviral inactive, FMDV inh inactive, Vaccinia mCherry inactive, MARV entry inh inactive and Vaccinia Venus inactive.
`COc1cc2c(cc1OC)[C@@H]1O[C@](c3ccsc3)(C2)OC2=C1C(=O)CC(C)(C)C2` gave MARV entry inh inactive.
COC(=O)c1[nH]c2ccccc2c1NC(=O)CN1CCN(c2cccc(Cl)c2)CC1 was read as Lassa entry inh inactive, HCMV antiviral inconclusive, FMDV inh 14µM, MARV entry inh inconclusive and Vaccinia Venus inactive.
`CN1CCN(c2ccc(NC(=O)c3ccc(-c4ccc(Br)cc4)o3)cc2)CC1` gave Lassa entry inh inconclusive, HCMV antiviral inactive, FMDV inh inactive, Vaccinia mCherry inconclusive, MARV entry inh inconclusive and Vaccinia Venus inactive.
Screening CCCCN(CC)C(=O)c1ccc2c(c1)NC(=O)c1ccccc1S2 returned HCMV antiviral inactive, FMDV inh inactive, Vaccinia mCherry inactive, MARV entry inh inconclusive and Vaccinia Venus inactive.
O=C(CN1CCN(S(=O)(=O)c2ccccc2)CC1)Nc1ccc([N+](=O)[O-])cc1 was read as Lassa entry inh inactive, HCMV antiviral -68.5, FMDV inh inactive, Vaccinia mCherry inactive, MARV entry inh inactive and Vaccinia Venus inactive.
Screening Cn1nc(C(F)(F)F)c2cc(NC(=O)OCc3ccc(F)cc3)sc21 returned Lassa entry inh inactive, HCMV antiviral inactive, FMDV inh inconclusive, Vaccinia mCherry inconclusive, MARV entry inh inactive and Vaccinia Venus inactive.
`O=C(/C=C/c1cccnc1)c1ccc([N+](=O)[O-])cc1` gave Lassa entry inh inconclusive, HCMV antiviral inactive, FMDV inh inactive, Vaccinia mCherry inconclusive, MARV entry inh inconclusive and Vaccinia Venus inactive.
`COc1ccc(C(=O)NNC(=O)CSc2nc(C(C)C)nc3ccccc23)cc1` gave Lassa entry inh inactive, HCMV antiviral -65.3, FMDV inh inactive, Vaccinia mCherry inactive, MARV entry inh inconclusive and Vaccinia Venus inactive.
For Cc1cc(C(=O)COC(=O)c2ccc[nH]c2=O)c(C)n1C the results were Lassa entry inh inactive, HCMV antiviral inactive, FMDV inh inactive, Vaccinia mCherry inactive, MARV entry inh inactive and Vaccinia Venus inactive.
`COc1cccc(NC(=O)c2oc3ccccc3c2NC(=O)c2ccc(OC(C)C)cc2)c1` gave Lassa entry inh inactive, HCMV antiviral inactive, FMDV inh inactive, Vaccinia mCherry inactive, MARV entry inh inactive and Vaccinia Venus inactive.
Screening COc1ccc(/C=C/C(=O)N2CCc3c(cnc(C)c3CNS(=O)(=O)c3cccs3)C2)cc1 returned FMDV inh inactive, Vaccinia mCherry inactive and Vaccinia Venus inactive.
Screening CN1CCCN(c2cc(-c3ccc4ccccc4c3)nc3ccnn23)CC1 returned HCMV antiviral -91, FMDV inh inactive, Vaccinia mCherry inactive and Vaccinia Venus inactive.
`O=C(CSc1nc2ccccc2c2nc(-c3ccccc3)nn12)Nc1ccc(F)cc1` gave Lassa entry inh inactive, HCMV antiviral active, FMDV inh inactive, Vaccinia mCherry inactive and Vaccinia Venus inactive.
Screening CCOc1ccccc1NC(=O)Cn1c(=O)ccc2cc(S(=O)(=O)N3CCCC3)ccc21 returned Lassa entry inh inactive, HCMV antiviral inactive, FMDV inh inconclusive, Vaccinia mCherry inactive and Vaccinia Venus inactive.
For CCN1CCN(c2ccc(S(=O)(=O)N3CCOCC3)cc2NC(=O)/C=C/c2ccc(C)cc2)CC1 the results were Lassa entry inh inactive, HCMV antiviral inactive, FMDV inh inactive, Vaccinia mCherry inactive, MARV entry inh inconclusive and Vaccinia Venus inactive.
For N=c1n(CCO)c2ccccc2n1Cc1ccc(Cl)cc1 the results were Lassa entry inh inactive, HCMV antiviral inactive, FMDV inh inactive, MARV entry inh inconclusive and Vaccinia Venus inactive.
O=c1c2sc3nc(N4CCOCC4)c4c(c3c2nnn1Cc1ccccc1)CCCC4 was read as Lassa entry inh inactive, HCMV antiviral -100.2, FMDV inh inactive, MARV entry inh inactive and Vaccinia Venus inconclusive.
`COC(=O)Cn1c(CN2CCc3ccccc3C2)nc2c1c(=O)n(C)c(=O)n2C` gave HCMV antiviral -66, FMDV inh inconclusive, Vaccinia mCherry inactive and Vaccinia Venus inactive.
Screening CC(C)C(=O)NC(c1cccs1)c1cc([N+](=O)[O-])c2cccnc2c1O (configuration not stated) returned Lassa entry inh inactive, FMDV inh inactive, Vaccinia mCherry 11µM, MARV entry inh inconclusive and Vaccinia Venus inconclusive.
`Cc1ccccc1C(c1c(C)n(C)n(-c2ccccc2)c1=O)c1c(C)n(C)n(-c2ccccc2)c1=O` gave Lassa entry inh inactive, HCMV antiviral inactive, FMDV inh inconclusive, Vaccinia mCherry inactive, MARV entry inh inactive and Vaccinia Venus inactive.
Screening Cc1cc(C)cc(NC(=S)N2CCC(c3nc4ccccc4s3)CC2)c1 returned Lassa entry inh inactive, HCMV antiviral -85, Vaccinia mCherry inactive, MARV entry inh inactive and Vaccinia Venus inactive.
`Cc1cc(C)c(NC(=O)CSc2n[nH]c(-c3ccccc3Cl)n2)c(C)c1` gave Lassa entry inh inactive, HCMV antiviral inactive, FMDV inh inactive, Vaccinia mCherry inactive and Vaccinia Venus inactive.
CCCCCCCn1c(=O)c(C(=O)Nc2cnccn2)c(O)c2ccccc21 was read as Lassa entry inh inconclusive, HCMV antiviral -62, FMDV inh inactive, Vaccinia mCherry inactive, MARV entry inh inconclusive and Vaccinia Venus inactive.
For CC(C)(C(=O)NCc1ccccc1)n1cc(NC(=O)c2ccc3c(c2)OCO3)cn1 the results were HCMV antiviral inactive.
Screening CCCN1CCN(c2ncc3c(n2)CCN(Cc2ccc(OC)c(OC)c2OC)C3)CC1 returned Lassa entry inh inconclusive, HCMV antiviral inactive, FMDV inh inactive, Vaccinia mCherry inactive and Vaccinia Venus inactive.
Screening Nc1ccc(/C=C/c2nc3ccccc3s2)cc1 returned Vaccinia mCherry inactive and Vaccinia Venus inactive.
CCn1c(-c2ccc(C)cc2)nn(CC(=O)NCCc2ccccc2)c1=S was read as Lassa entry inh inconclusive, HCMV antiviral -103, FMDV inh inactive, Vaccinia mCherry inactive, MARV entry inh 8.9µM and Vaccinia Venus inactive.
